Here are results for 37 molecules from ChEMBL document CHEMBL1157539, “Thousands of chemical starting points for antimalarial lead identification” (Nature, 2010).

The Inhibition is the percentage by which the read-out fell short of the control. A higher Inhibition goes with a response far below the control.

This test concerns Plasmodium falciparum. Description: GSK_TCMDC: Inhibition of Plasmodium falciparum 3D7 in whole red blood cells, using parasite LDH activity as an index of growth. Test compounds present at 2uM. It counts as functional.
Consider `COc1ccc2c(=NN=C(C)c3ccccn3)cc(C)[nH]c2c1`, for which the Inhibition is 100%.
Molecule `Cn1nc(-c2ccc(Cl)cc2)c2cc(C(=O)NCCN3CCOCC3)sc21` returned an Inhibition of 97%.
The result for `Cc1csc(-c2nc(NCCc3c(C)noc3C)ncc2-c2ccsc2)n1` reads 90%; that for `CC(Nc1ccc2c(c1)CCC2)C(=O)Nc1cc(C(F)(F)F)ccc1N1CCOCC1` (configuration not stated), 100%.
In the case of `O=C(Nc1cccc(Cl)c1Cl)N[C@H]1CCN(CCCCCNC(=O)C2CC2c2ccc(Cl)c(Cl)c2)C1` (some centres not stated) it was 87%; in that of `Cc1cc(N2CCCC2=O)ccc1-c1ccc(C(=O)N2CCC(Oc3cccc(Cl)c3)CC2)cc1`, 99%; in that of `COc1ccc(C(=O)N2CCN(c3ccc([N+](=O)[O-])c(NC4CC4)c3)CC2)cc1Br`, 99%.
As to `COc1cc2nc(NCCn3nc(C)cc3C)nc(NCCc3ccccc3)c2cc1OC`, the Inhibition worked out at 100%.
In the case of `Cl.Cn1c(/C=C/C(=O)NC2CCC(CCN3CCc4ccc(C#N)cc4CC3)CC2)cc2ccccc21` (configuration not stated) it was 100%; in that of `COc1ccc(CNC2Cc3ccccc3C2)cc1-c1ccc(OC)c(S(=O)(=O)NCCN2CCCC2)c1.O=C(O)C(F)(F)F`, 100%; in that of `COc1ccc(S(=O)(=O)NCC2CCCN(CCCCCNC(=O)/C=C/c3ccc(Cl)c(Cl)c3)C2)cc1` (configuration not stated), 81%.
`Cc1onc(-c2c(F)cccc2Cl)c1C(=O)Nc1ccccc1I`: the Inhibition was found to be 99%.
The result for `O=C(Nc1cccc(N2CCC(NCCCn3ccnc3)CC2)c1)c1cccc(C(F)(F)F)c1` reads 100%.
In the case of `CCC(CC)n1c(C)cc2c3c(N)nc(N)nc3ccc21` it was 95%.
Molecule `CC1Cc2ccccc2N1S(=O)(=O)c1cc(OCC(F)(F)F)ccc1OCC(F)(F)F` (configuration not stated) registered an Inhibition of 96%.
In the case of `Cc1ccc(F)c(OCC2CCCN(c3ccc(C(=O)NC4CC4)cn3)C2)c1` (configuration not stated) it was 96%; in that of `O=S(=O)(c1ccccc1C(F)(F)F)C1CC2CCC(C1)N2S(=O)(=O)c1ccc(Cl)c(C(F)(F)F)c1` (configuration not stated), 97%.
Take `Cc1cc2nc(-c3ccc(/C=C/C(=O)NCCc4ccccc4)cc3)[nH]c2cc1C`: the Inhibition came to 98%.
In the case of `O=C(/C=C/c1ccc(Cl)c(Cl)c1)NCCCCCN1CCCC(CNS(=O)(=O)c2ccc(F)cc2)C1` (configuration not stated) it was 91%; in that of `N#Cc1cccc(CN2CCCN(Cc3ccc(C(=O)Nc4ccc(Cl)cc4)cc3)CC2)c1.O=C(O)C(F)(F)F`, 98%; in that of `CC(=O)c1sc(NC(=O)Nc2ccc(C)cc2C)nc1C`, 96%.
In the case of `CC(=O)c1c(C)[nH]c(C(=O)Nc2ccc(-c3nc4ccc(C)cc4s3)cc2)c1C` it was 92%; in that of `O=S(=O)(c1cc(Cl)c(Cl)cc1Cl)N1CCCCC(c2ccc(C(F)(F)F)cc2)=N1`, 98%; in that of `COc1cc(NC2=C(c3ccccc3)C(=O)c3ccccc32)ccn1`, 96%.
In the case of `Cc1ccccc1C1CCN(C2CCC(NC(=O)/C=C/c3cc(C(F)(F)F)ccc3F)CC2)CC1` (configuration not stated) it was 100%; in that of `COc1cc2nc(N3CCC(CNC(=O)c4ccc(NC(=O)c5ccc(Cl)cc5)cc4)CC3)nc(N)c2cc1OC`, 100%.
Turning to `CNC(=O)NC1CCN(Cc2c(-c3cccs3)nc3ccccc3c2C(=O)N[C@@H](C)C2CCCCC2)CC1`, the Inhibition is 99%.
Take `CCCCCCN1CCN(Cc2cccc(NC(=O)c3cc4ccccc4o3)c2)CC1.O=C(O)C(F)(F)F`: the Inhibition is listed as 93%.
With `O=C(Nc1ccc(Cl)c(Cl)c1)Nc1ccc2c(c1)CCNCC2.O=C(O)C(F)(F)F`, the Inhibition was determined as 86%.
The result for `COc1ccc(CCN2CC[C@H](Nc3nc(-c4ccc(F)c(F)c4)nc4ccccc34)C2)cc1S(N)(=O)=O.Cl` reads 99%.
`CC(CN(C)C)C(=O)Nc1ccc(-c2csc(-c3nc4ccccc4[nH]3)c2)cc1` (configuration not stated) showed an Inhibition of 84%.
For `O=C(Nc1cccc(-c2ccc(-c3nc4cc(F)ccc4[nH]3)cc2)c1)c1cccnc1`, the Inhibition was 100%.
The result for `N=C(N)Nc1nc(-c2cccc(NCCCCCCCCON3C(N)=NC(N)=NC34CCCCC4)c2)cs1.O=C(O)C(F)(F)F` reads 97%; that for `CCOc1ccc(C2CCN(CCN3CCC(NC(=O)c4ccc(-c5ccc(C(F)(F)F)cc5)cc4)CC3)CC2)c(OCC2CC2)c1`, 99%.
`CC(=O)Nc1nc(C(=O)Nc2cccc(-c3ccc(-c4nc5cccc(C)c5[nH]4)cc3)c2)cs1` gave an Inhibition of 100%.
In the case of `O=C(Nc1ccc2c(c1)OCO2)c1cc(-c2cccnc2)nc2ccc(Cl)cc12` it was 89%; in that of `Cc1cccc2nc(-c3ccc(-c4ccc(CNCC5CCCO5)cc4)s3)[nH]c12.O=C(O)C(F)(F)F` (configuration not stated), 100%.
